In PubChem BioAssay (NCATS) one finds Potency, activity change, negative = inhibition and activity, negative = inhibition data, which are given here for 25 molecules.

The structures appear in SMILES notation. Records with an inconclusive call do not appear. Unmarked numbers belong to inactive results. Active and inactive are the calls of the source. Unless noted, calls come from the whole dose curve; as a rule, active = well fitted curve in the direction sought with a large enough effect; inconclusive = small, poorly fitted or top-dose-only effect, or another doubt; inactive = no such curve, though single readings can be large; an effect the other way counts as inactive or inconclusive.

A short description of test [1]: qHTS for Inhibitors of Plasmodium falciparum (GB4) proliferation (AID 504315).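 For activity change, negative = inhibition: 0% = DMSO vehicle and -100% = 0.29 µM artemisinin control.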 Note: nearly all actives have a fitted effect of over 50% in size. Note: potency is the fitted concentration of half-maximal effect. Put shortly:
(§1)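 Parasite growth measured as SYBR Green DNA fluorescence (ex 485, em 535 nm) after overnight lysis following 72 h culture at 37 °C, 0.3% parasitemia, 2.5% hematocrit. Values normalized against DMSO and 0.29 uM artemisinin controls, with plate-stack correction.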

Test [2] can be described thus: qHTS for Inhibitors of Plasmodium falciparum (HB3) proliferation (AID 504318).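 For activity change, negative = inhibition: 0% = DMSO vehicle and -100% = artemisinin control.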 Note: nearly all actives have a fitted effect of over 60% in size. Note: potency is the fitted concentration of half-maximal effect. Put shortly:
as §1

Test [3] in a line: qHTS for Inhibitors of Plasmodium falciparum (CP250) proliferation (AID 504320).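 Note: plate controls were DMSO vehicle for no effect and 0.29 µM artemisinin control for full effect.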 Put shortly:
as §1

The target of test [4] is Atrial natriuretic peptide receptor 1 (Homo sapiens) (UniProt P16066). Description: Natriuretic polypeptide receptor (hNpr1) antagonism - Pilot CMLD screen (AID 1347052; calls by dose curve;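 note: HEK293 cells with hNpr1 stimulated by hNppA peptide at 0.1 nM; cGMP level read as GloSensor luciferase luminescence after agonist stimulation; series mostly up to about 9.2 µM; % is set by controls: 0 for no effect and ±100 for the full control effect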).
The nature of test [5]: qHTS for Inhibitors of Plasmodium falciparum (7G8) proliferation (AID 504316).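 For activity change, negative = inhibition: series mostly up to about 6.7 µM; 0% = DMSO vehicle and -100% = 0.29 µM artemisinin full kill.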 Note: nearly all actives have a fitted effect of over 65% in size. Note: potency is the fitted concentration of half-maximal effect. Put shortly:
as §1

Test [6] addresses Cytochrome P450 2C9 (Homo sapiens) (UniProt P11712). Put plainly: qHTS Assay for Inhibitors and Substrates of Cytochrome P450 2C9 (AID 883). Note: % is set by controls: 0 for no effect and ±100 for the full control effect; nearly all actives have a fitted effect of over 60% in size. Put shortly:
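Luminescent read-out of deoxyluciferin hydroxylation, normalized to 57uM sulphaphenazole (AC100). Reaction: 10nM enzyme, 100uM Luciferin-H (equal to KM), 25mM KPO4, 10 min compound preincubation, then 60 min with NADPH regeneration, both at 37C.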

For test [7], the target named is Cytochrome P450 3A4 (Homo sapiens) (UniProt P08684). Put plainly: qHTS Assay for Inhibitors and Substrates of Cytochrome P450 3A4 (AID 884). Note: series mostly up to about 57 µM; % is set by controls: 0 for no effect and ±100 for the full control effect; nearly all actives have a fitted effect of over 50% in size. Put shortly:
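Luminescent readout of luciferin produced by CYP3A4 (20 nM) dealkylation of Luciferin-PPXE, 25 uM (its KM). NADPH-driven reaction ran 60 min at RT after 10 min compound preincubation; data scaled to 57 uM ketoconazole as 100% inhibition.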

In test [8] the target is Cytochrome P450 2C19 (Homo sapiens) (UniProt P33261). Put plainly: qHTS Assay for Inhibitors and Substrates of Cytochrome P450 2C19 (AID 899). Note: % is set by controls: 0 for no effect and ±100 for the full control effect; nearly all actives have a fitted effect of over 60% in size. The procedure, abridged: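 Luminescence readout of luciferin formed from 10uM Luciferin-H EGE (KM level) by 5 nM CYP2C19 in 50mM KPO4. 60 min NADPH-driven reaction at 37C after 10 min compound preincubation; data scaled to 57uM ketoconazole inhibition.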
Sequence of Cytochrome P450 2C19 (Homo sapiens) (P33261 whole entry, looked up): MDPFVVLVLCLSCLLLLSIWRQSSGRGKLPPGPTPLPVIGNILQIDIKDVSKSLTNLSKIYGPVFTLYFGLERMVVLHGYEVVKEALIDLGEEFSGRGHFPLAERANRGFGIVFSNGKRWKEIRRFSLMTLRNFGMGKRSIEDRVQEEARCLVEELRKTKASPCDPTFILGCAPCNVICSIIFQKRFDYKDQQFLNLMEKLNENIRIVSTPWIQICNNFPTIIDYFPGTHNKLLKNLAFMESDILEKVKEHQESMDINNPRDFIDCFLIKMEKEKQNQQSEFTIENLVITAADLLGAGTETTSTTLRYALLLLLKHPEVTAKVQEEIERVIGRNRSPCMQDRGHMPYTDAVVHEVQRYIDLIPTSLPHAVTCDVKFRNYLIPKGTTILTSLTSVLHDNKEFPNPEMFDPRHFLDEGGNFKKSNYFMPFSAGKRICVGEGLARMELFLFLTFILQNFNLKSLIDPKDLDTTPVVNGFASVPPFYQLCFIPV

Sequence of Atrial natriuretic peptide receptor 1 (Homo sapiens) (P16066 whole entry, looked up): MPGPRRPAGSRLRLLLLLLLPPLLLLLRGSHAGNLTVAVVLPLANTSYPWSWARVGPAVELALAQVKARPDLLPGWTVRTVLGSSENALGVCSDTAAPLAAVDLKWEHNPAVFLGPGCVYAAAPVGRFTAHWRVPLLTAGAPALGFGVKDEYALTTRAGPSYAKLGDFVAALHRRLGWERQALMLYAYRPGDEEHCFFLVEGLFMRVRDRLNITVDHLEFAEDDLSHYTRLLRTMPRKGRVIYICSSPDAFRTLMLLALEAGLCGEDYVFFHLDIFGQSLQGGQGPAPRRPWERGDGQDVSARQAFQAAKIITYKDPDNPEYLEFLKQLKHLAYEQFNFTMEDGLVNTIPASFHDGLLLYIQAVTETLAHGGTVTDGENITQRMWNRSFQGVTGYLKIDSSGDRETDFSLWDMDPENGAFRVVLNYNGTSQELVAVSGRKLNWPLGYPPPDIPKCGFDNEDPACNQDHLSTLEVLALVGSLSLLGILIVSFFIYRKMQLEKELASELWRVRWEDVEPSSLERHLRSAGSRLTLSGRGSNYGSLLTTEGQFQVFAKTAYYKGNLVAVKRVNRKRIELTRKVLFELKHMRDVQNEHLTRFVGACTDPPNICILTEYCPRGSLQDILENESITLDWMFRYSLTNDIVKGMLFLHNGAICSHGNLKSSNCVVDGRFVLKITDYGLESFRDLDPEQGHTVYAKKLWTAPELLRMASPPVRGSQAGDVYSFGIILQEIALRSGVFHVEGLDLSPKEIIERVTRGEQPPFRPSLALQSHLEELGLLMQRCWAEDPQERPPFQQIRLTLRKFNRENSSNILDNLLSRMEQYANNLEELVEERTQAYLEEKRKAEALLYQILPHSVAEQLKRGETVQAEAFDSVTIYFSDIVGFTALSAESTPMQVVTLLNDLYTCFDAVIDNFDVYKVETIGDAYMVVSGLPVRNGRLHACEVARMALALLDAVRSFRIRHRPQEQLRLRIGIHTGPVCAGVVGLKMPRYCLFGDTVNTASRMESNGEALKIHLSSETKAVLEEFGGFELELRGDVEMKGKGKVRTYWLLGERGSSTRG
Sequence of Cytochrome P450 2C9 (Homo sapiens) (P11712 whole entry, looked up): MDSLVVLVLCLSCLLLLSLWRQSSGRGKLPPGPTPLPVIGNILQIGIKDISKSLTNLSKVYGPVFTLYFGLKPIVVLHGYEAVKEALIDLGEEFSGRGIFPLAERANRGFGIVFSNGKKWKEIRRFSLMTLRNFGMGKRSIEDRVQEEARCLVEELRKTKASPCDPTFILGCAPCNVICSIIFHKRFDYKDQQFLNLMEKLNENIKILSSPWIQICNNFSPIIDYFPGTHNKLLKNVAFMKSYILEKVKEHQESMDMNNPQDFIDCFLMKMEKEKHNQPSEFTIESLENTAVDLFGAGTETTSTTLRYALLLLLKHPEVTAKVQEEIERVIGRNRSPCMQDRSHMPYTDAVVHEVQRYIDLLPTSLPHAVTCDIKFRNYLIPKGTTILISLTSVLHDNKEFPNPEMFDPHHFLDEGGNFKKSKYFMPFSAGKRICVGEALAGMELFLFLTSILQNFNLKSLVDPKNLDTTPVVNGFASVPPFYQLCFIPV
Sequence of Cytochrome P450 3A4 (Homo sapiens) (P08684 whole entry, looked up): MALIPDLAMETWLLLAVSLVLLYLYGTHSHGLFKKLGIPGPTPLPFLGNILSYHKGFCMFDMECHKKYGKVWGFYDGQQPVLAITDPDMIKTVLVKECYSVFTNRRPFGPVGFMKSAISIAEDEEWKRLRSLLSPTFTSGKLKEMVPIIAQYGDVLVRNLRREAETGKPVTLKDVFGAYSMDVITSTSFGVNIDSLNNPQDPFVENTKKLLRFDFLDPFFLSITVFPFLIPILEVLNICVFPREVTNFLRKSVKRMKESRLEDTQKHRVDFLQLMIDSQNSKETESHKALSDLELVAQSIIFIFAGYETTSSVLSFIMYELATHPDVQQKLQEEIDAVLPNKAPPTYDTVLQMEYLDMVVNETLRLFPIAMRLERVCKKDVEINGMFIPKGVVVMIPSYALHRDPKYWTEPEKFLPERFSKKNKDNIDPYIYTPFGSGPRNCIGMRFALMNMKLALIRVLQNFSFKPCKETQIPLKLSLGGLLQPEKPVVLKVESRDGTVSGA

In the case of `COc1ccc(N2C(=O)N3[C@H](c4ccccc4)[C@@H](C)C[C@H]4c5ccccc5C[C@]43C2=O)cc1`, the Potency result in test [1], in test [2], in test [3] and in test [4] was “inactive” each time.
On to `CCCC[C@]12Cc3cc(C#N)ccc3[C@H](O1)c1c(c3cc(F)ccc3oc1=O)O2`, for which the Potency entry in test [1], in test [2], in test [3] and in test [4] was “inactive” in each case.
In the case of `COC(=O)C(C(=O)OC)[C@@H]1O[C@@]23COC=C[C@]2(C)[C@@H]3c2ccccc21`, the Potency result in test [1], in test [2], in test [3] and in test [4] was “inactive” each time.
As to `CC#C[C@H](C)[C@@H](OCOC)[C@H](C[C@H](C)Cc1cc(Br)cc(OCc2ccccc2)c1OC)OC`, the Potency is 1.51 µM (active) in test [1] and 1.69 µM (active) in test [2]. In test [4], the Potency result is “inactive”.
As to `C[C@@H]1C=CCC(=O)N[C@@H](c2ccccc2)[C@H](C)C=CCC(=O)N[C@@H]1c1ccccc1`, the Potency entry in test [1], in test [2], in test [3] and in test [4] was “inactive” each time.
Turning to `CC(=O)C1=C(C)N(Cc2ccccc2)C(=O)NC1CCc1ccccc1` (centres undefined), the Potency entry in test [1], in test [2], in test [3] and in test [4] was “inactive” in each case.
Take `CC1(OC(=O)C2CCCC2)C(=O)C=C2C=C(c3ccsc3)N(Cc3ccc4c(c3)OCO4)C=C2C1=O` (centres undefined): the Potency result in test [1], in test [5], in test [3] and in test [4] was “inactive” each time.
In the case of `COC(=O)c1ccc(CN2C(=O)[C@]3(OCCC=C[C@@H]3C)c3cc(OC)ccc32)cc1`, the Potency result in test [1], in test [5], in test [3] and in test [4] was “inactive” throughout.
In the case of `O=C1CCCC2=C1[C@H]1O[C@](c3ccsc3)(Cc3c1ccc1ccccc31)O2`, the Potency result in test [1], in test [2], in test [3] and in test [4] was “inactive” each time.
Regarding `CC1(OC(=O)C2CCCC2)C(=O)C=C2C=C(c3ccsc3)N(C3CCCCC3)C=C2C1=O` (centres undefined), the Potency entry in test [1], in test [5], in test [3] and in test [4] was “inactive” throughout.
Consider `COC(=O)CCCC1=CC2=C(c3ccccc3)C(=O)C(C)(OC(=O)C3CCCC3)C(=O)C2=CN1c1ccc(OC)cc1` (centres undefined), for which the Potency entry in test [1], in test [5], in test [3] and in test [4] was “inactive” each time.
For the molecule `Cc1c(O)c(=O)ccn1Cc1ccccc1`, the activity change, negative = inhibition in test [6] was -0.343% [at 11.4 µM]; in test [7], -6.33% [at 11.4 µM]. Further, the activity, negative = inhibition in test [8] is 38.4% [at 11.4 µM]. The Potency entry in test [1], in test [5] and in test [4] was “inactive” in each case.
Consider `CCN1C(=NCCCOC(C)C)N[C@@H](CCc2ccccc2)[C@H](C(=O)NCCCOC(C)C)[C@H]1C`, for which the Potency result in test [1], in test [2] and in test [4] was “inactive” each time.
With `CCc1cc2c(nc1CC)CCN(CCC(C)=NOC[C@@H](O)COCc1ccco1)C2`, the Potency entry in test [1], in test [3] and in test [4] was “inactive” in each case. The Potency in test [5] is 1.51 µM (active).
`C#CCCCON=C1C[C@@H](O)[C@H](O)[C@H]2[C@@H]3C(=O)N(c4cccc(Oc5ccccc5)c4)C(=O)[C@@H]3CC[C@@H]12`: the Potency result in test [1], in test [2] and in test [4] was “inactive” in each case.
Take `COc1cccc([C@@H]2Oc3ccc(OC)cc3C(=O)[C@@H]2OC(=O)Nc2cc(OC)c(OC)c(OC)c2)c1`: the Potency result in test [1], in test [2] and in test [4] was “inactive” each time.
In the case of `COC(=O)[C@]1(CC=Cc2ccccc2)C=C[C@@H](C)[C@H](c2ccccc2Br)N1C(=O)C(F)(F)F`, the Potency in test [1] is 1.69 µM (active); in test [2], 1.9 µM (active). The Potency entry in test [4] was “inactive”.
Turning to `CC1=C2[C@H](O)[C@H]([C@@H](C)C(=O)NCCC(C)C)CC[C@@]2(C)C=CC1=O`, the Potency entry in test [1], in test [5], in test [3] and in test [4] was “inactive” throughout.
For `COC(=O)C1=C(C(=O)OC)[C@@H]2N(C)c3ccc(OC)cc3[C@@]23C[C@@H](C(=O)OC)N(C(=O)NCCBr)C3=N1`, the Potency in test [1] and in test [2] was 2.13 µM (active) in each case. Also, the Potency entry in test [4] is “inactive”.
`CCN1C(=O)NC(c2cccc(F)c2)C(C(=O)OC)=C1C` (centres undefined): the Potency entry in test [1], in test [2], in test [3] and in test [4] was “inactive” in each case.
As for `CC(C)=CCN1C(=O)[C@@]2(CC(C)=C[C@@H](COCc3ccccc3)O2)c2ccccc21`, the Potency result in test [1], in test [3] and in test [4] was “inactive” each time. In addition, in test [5], the Potency is 1.9 µM (active).
Consider `CC(=O)OC[C@H]1O[C@H](CC=NO[C@@H](C)CN2CCCc3nc(C)c(C)cc32)C=C[C@@H]1OC(C)=O`, for which the Potency entry in test [1], in test [2] and in test [4] was “inactive” in each case.
Turning to `COC(=O)C1=C(C(=O)OC)[C@@H]2N(CC=C(C)C)c3ccccc3[C@@]23CCC(=O)N(Cc2cccc(C(F)(F)F)c2)C3=N1`, the Potency in test [1] is 0.849 µM (active); in test [2], 2.94 µM (active). For the same molecule, the Potency result in test [4] was “inactive”.
Take `CCOC(=O)NN=C1C[C@@H](O)[C@@H](O)[C@@H]2[C@H]3C(=O)N(C4CCCCC4)C(=O)[C@@H]3CC[C@H]12`: the Potency entry in test [1], in test [2], in test [3] and in test [4] was “inactive” each time.
For the molecule `CCCCc1cc2c(cn1)=C(OC(=O)CCC(=O)OC)C(C)(OC(=O)CC)C(=O)C=2` (centres undefined), the Potency in test [1] and in test [5] was 1.69 µM (active) in each case. Besides, the Potency entry in test [3] and in test [4] was “inactive” throughout.
